Data published in a collection of fitness landscapes (doi:10.1016/j.celrep.2020.107928).
The full ranking holds about 81,000 sequences; the median of “one-hybrid fitness for binding parS DNA” is about -0.17, and the highest 2% start at about 0.51. For the sample, the highest values were picked, then their nearest neighbours and some sequences at random.

B1: Caulobacter ParB omega fusion; a variant is named by its letters at X, in order, B8GW30 (parent)
chain: MESVVVGEPGMSEGRRGLGRGLSALLGEVDAAPAQAPGEQLGGSREAPIEILQRNPDQPRRTFREEDLEDLSNSIREKGVLQPILVRPSPDTAGEYQIVAGERAWRAAQRAGLKTVPIMVRELDDLAVLEIGIIENVQRADLNVLEEALSYKVLMEKFERTQENIAQTIGKSXSHVANXMRLLXLPDEVQSYLVSGELTAXHARAIAAAADPVALAKQIIEGGLSVRETEALARKAPNLSAGKSKGGRPPRVKDTDTQALESDLSSVLGLDVSIDHRGSTGTLTITYATLEQLDDLCNRLTRGI

Variants of: B1
Assay: one-hybrid fitness for binding parS DNA (scaled: cognate 1, non-cognate 0); higher = stronger binding
Details: with parS DNA site
In short: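 Fitness here means the log change in variant-to-wild-type read ratio between plasmids sequenced before and after selection. That scale was set so cognate equals 1 and non-cognate equals 0. The selection was a bacterial one-hybrid screen of Caulobacter ParB libraries, four specificity codons randomised, in E. coli USO carrying a HIS3 reporter with the site 19 bp from the promoter, grown 48 hours at 37°C on M9-minus-histidine with 0.1 mM IPTG and 5 mM 3-AT.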

Variant	one-hybrid fitness for binding parS DNA
EGNL	≤ 0.2
RQND	0.221
RQNN	0.435
RQNC	0.947
RQDK	≤ 0.2
RQDC	0.863
RQDQ	≤ 0.2
AQKR	≤ 0.2
ICTY	≤ 0.2
TAVI	≤ 0.2
FVPC	≤ 0.2
LNCS	≤ 0.2
RVAA	0.582
NVAA	≤ 0.2
RVFA	0.611
DVAA	≤ 0.2
ELAG	≤ 0.2
GGPT	≤ 0.2
CRIG	≤ 0.2
ILFC	≤ 0.2
DQVG	≤ 0.2
LIPT	≤ 0.2
RQIR	≤ 0.2
RQPT	0.387
RQIC	0.735
RQPS	0.535

Variant	one-hybrid fitness for binding parS DNA
RQIS	0.87
RQIP	≤ 0.2
RQPP	≤ 0.2
RQPC	0.426
RQIT	0.647
RQPN	≤ 0.2
RQIY	0.256
RQID	≤ 0.2
PHRE	≤ 0.2
KTEC	≤ 0.2
QHGS	≤ 0.2
NLTC	≤ 0.2
VSIA	≤ 0.2
TPVW	≤ 0.2
SHLF	≤ 0.2
STKF	≤ 0.2
TPQT	≤ 0.2
VRSR	≤ 0.2
VFSG	≤ 0.2
HISS	≤ 0.2
ADIG	≤ 0.2
PGTC	≤ 0.2
LVVH	≤ 0.2
HWLK	≤ 0.2
MKPK	≤ 0.2
SPFG	≤ 0.2

Variant	one-hybrid fitness for binding parS DNA
RLDR	≤ 0.2
RLDM	0.299
RLNT	0.908
RLDT	0.806
RLNP	≤ 0.2
RLNN	0.455
HMTH	≤ 0.2
YIMG	≤ 0.2
ADTW	≤ 0.2
VKGM	≤ 0.2
WSTL	≤ 0.2
RAKT	0.824
RAKD	≤ 0.2
RAVK	≤ 0.2
RAVQ	0.23
RAVT	0.77
RAKN	0.462
RMYE	≤ 0.2
FKCS	≤ 0.2
AGFC	≤ 0.2
RTAP	≤ 0.2
RTFP	≤ 0.2
RTFH	0.246
RTAS	0.968
RTAD	≤ 0.2
RTFS	1.03

Variant	one-hybrid fitness for binding parS DNA
LFRV	≤ 0.2
GSFC	≤ 0.2
RVWI	≤ 0.2
RWKP	≤ 0.2
RWVP	≤ 0.2
RWVS	0.616
RWKS	0.961
RWKY	0.565
RWKH	0.228
RWVY	≤ 0.2
RWYY	0.248
RWVN	≤ 0.2
YYVT	≤ 0.2
MVNS	≤ 0.2
FTLM	≤ 0.2
AFVL	≤ 0.2
RKVD	≤ 0.2
RKKT	0.604
RKVR	≤ 0.2
RKKF	0.238
RKKM	0.231
RKVT	0.795
RPEH	≤ 0.2
KRWH	≤ 0.2
QVGR	≤ 0.2
CDRV	≤ 0.2

Variant	one-hybrid fitness for binding parS DNA
YIYL	≤ 0.2
MNCF	≤ 0.2
ICRD	≤ 0.2
RCQS	0.986
RAQS	0.998
RTQD	0.202
RIQS	0.99
RIQH	≤ 0.2
RPQS	≤ 0.2
RAQD	≤ 0.2
RDQS	≤ 0.2
RTQH	0.332
RTQS	0.951
RAQN	0.436
RIQD	≤ 0.2
CQTC	≤ 0.2
RWDL	≤ 0.2
WRAH	≤ 0.2
AEGK	≤ 0.2
AIFS	≤ 0.2
DPKT	≤ 0.2
RHQS	0.927
RMQH	0.313
RHQH	≤ 0.2
RSQS	0.984
RSQN	0.427

Variant	one-hybrid fitness for binding parS DNA
RHQN	0.382
RFQH	≤ 0.2
RMQS	1.02
RFQN	0.457
RMQN	0.501
RFQS	1
RSQD	≤ 0.2
GAHD	≤ 0.2
TLCR	≤ 0.2
MEVG	≤ 0.2
LAGY	≤ 0.2
QVDH	≤ 0.2
IRKY	≤ 0.2
FNNR	≤ 0.2
TAFI	≤ 0.2
QSRA	≤ 0.2
TERS	≤ 0.2
APMD	≤ 0.2
RKQN	0.3
RLQH	0.324
RKQD	≤ 0.2
RLQS	1
RLQP	0.206
RKQS	0.793
